# PubChem BioAssay (NCI)
# About 79,000 compounds went through this panel and 15% of them were active in at least one assay; those are over-represented in the sample as a whole. A number with no mark means an inactive call. The source made the active and inactive calls. Cut-off read from the data, not from the text of the source: active = growth inhibition above about 70%; inactive = the rest.
# Key:
# [1] = NCI Yeast Anticancer Drug Screen. Data for the rad52 strain (AID 147);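 note: 0% = growth of vehicle-treated control cultures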; conditions: S. cerevisiae rad52 mutant growth inhibition, active compounds read high
# Procedure, shortened: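 Yeast strain carrying a DNA damage repair alteration was exposed to test compounds. Growth inhibition was measured relative to vehicle-treated controls.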
# [2] = NCI Yeast Anticancer Drug Screen. Data for the wt1 strain (AID 149);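 note: 0% = growth of vehicle-treated wt1 cultures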; conditions: S. cerevisiae wt1 strain (SPY 50644) growth inhibition, active compounds read high
# Procedure, shortened: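 Vehicle-normalised growth inhibition; strain wt1; compound exposure.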
# [3] = NCI Yeast Anticancer Drug Screen. Data for the rad50EPP+ strain (AID 151);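 note: 0% = growth of vehicle-treated control cultures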; conditions: S. cerevisiae rad50 mutant strain, active compounds read high
# Procedure, shortened: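 Yeast strain carrying rad50 alteration (rad50EPP+) exposed to compounds; growth inhibition measured relative to vehicle-treated controls.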
# [4] = NCI Yeast Anticancer Drug Screen. Data for the mgt1 strain (AID 153); conditions: S. cerevisiae mgt1 mutant growth inhibition, active compounds read high
# Procedure, shortened: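 Yeast mgt1 strain (DNA repair/cell-cycle alteration panel) exposed to compounds; growth inhibition measured relative to vehicle-treated controls.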
# [5] = NCI Yeast Anticancer Drug Screen. Data for the rad50 strain (AID 155);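 note: 0% = growth of vehicle-only cultures of the same strain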; conditions: S. cerevisiae rad50 strain growth inhibition, active compounds read high
# Procedure, shortened: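 A DNA repair-deficient yeast mutant serves as the test organism; compound-induced growth inhibition is calculated against vehicle-treated cells.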
# [6] = NCI Yeast Anticancer Drug Screen. Data for the mec2-1 strain (AID 157); conditions: S. cerevisiae mec2-1 strain, active compounds read high
# Procedure, shortened: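 mec2-1 yeast strain, carrying an alteration in DNA damage repair or cell cycle control, was exposed to compounds; growth inhibition was measured relative to vehicle-treated controls.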
# [7] = NCI Yeast Anticancer Drug Screen. Data for the rad14 strain (AID 159);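 note: 0% = growth of vehicle-treated control cultures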; conditions: S. cerevisiae rad14 strain growth inhibition, active compounds read high
# Procedure, shortened: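 Vehicle-treated cultures served as the baseline for growth inhibition of a DNA repair-mutant yeast strain exposed to each compound.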
# [8] = NCI Yeast Anticancer Drug Screen. Data for the sgs1 mgt1 strain (AID 161);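 note: 0% = growth of cultures given vehicle only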; conditions: S. cerevisiae sgs1 mgt1 strain, active compounds read high
# Procedure, shortened: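 Growth of a repair-deficient yeast mutant was monitored after compound treatment and expressed as inhibition relative to vehicle-treated cultures.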
# [9] = NCI Yeast Anticancer Drug Screen. Data for the CLN2oe strain (AID 163);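 note: 0% = growth of vehicle-only control cultures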; conditions: S. cerevisiae CLN2oe strain, active compounds read high
# Procedure, shortened: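 Yeast cells carrying a defined cell-cycle control alteration were exposed to test compounds. Growth inhibition was scored against vehicle-treated control cultures.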
# [10] = NCI Yeast Anticancer Drug Screen. Data for the cln2 rad14 strain (AID 165);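 note: 0% = growth equal to vehicle treated cultures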; conditions: S. cerevisiae cln2 rad14 strain, active compounds read high
# Procedure, shortened: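 Yeast carrying cln2 and rad14 alterations (cell cycle control and DNA damage repair) were exposed to compounds. Growth inhibition was measured against vehicle-treated controls.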
# [11] = NCI Yeast Anticancer Drug Screen. Data for the bub3 strain (AID 167); conditions: S. cerevisiae bub3 mutant strain, active compounds read high
# Procedure, shortened: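 Inhibition values come from growth of compound-treated mutant yeast normalised to vehicle-treated controls.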
# [12] = NCI Yeast Anticancer Drug Screen. Data for the wt2 strain (AID 169);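 note: 0% = growth of vehicle-treated yeast cultures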; conditions: S. cerevisiae wt2 strain growth inhibition, active compounds read high
# Procedure, shortened: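 Yeast cells were exposed to test compounds, and growth inhibition was measured relative to vehicle-treated controls.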
# [13] = NCI Yeast Anticancer Drug Screen. Data for the mlh1 strain (AID 171);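 note: 0% = growth of vehicle-treated control cultures of the same strain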; conditions: S. cerevisiae mlh1 strain growth inhibition, active compounds read high
# Procedure, shortened: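 Yeast carrying a defined genetic alteration in DNA damage repair or cell cycle control were exposed to test compounds. Growth inhibition was measured relative to vehicle-treated controls.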
# [14] = NCI Yeast Anticancer Drug Screen. Data for the mlh1 rad18 strain (AID 175); conditions: S. cerevisiae mlh1 rad18 strain growth inhibition, active compounds read high
# Procedure, shortened: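 Growth inhibition of the yeast strain was measured after compound exposure and expressed relative to vehicle-treated controls. The strain carries defined defects in DNA damage repair.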
# [15] = NCI Yeast Anticancer Drug Screen. Data for the rad18 strain (AID 177); conditions: S. cerevisiae rad18 mutant growth inhibition, active compounds read high
# Procedure, shortened: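 Yeast carrying a defined DNA damage repair alteration were exposed to compounds. Growth inhibition was expressed relative to vehicle-treated controls.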
# [16] = NCI Yeast Anticancer Drug Screen. Data for the sgs1 strain (AID 173);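 note: 0% = growth of vehicle-only control cultures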; conditions: S. cerevisiae sgs1 mutant, active compounds read high
# Procedure, shortened: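 Yeast mutant strains carrying defined defects in DNA damage repair or cell cycle control were exposed to test compounds. Growth inhibition was scored against vehicle-treated controls.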
# [17] = at 5.0 µM (retest, dose inferred, filed as 0.5)
# [18] = at 50.0 µM (retest, dose inferred, filed as 5.0)
smiles,measurement,setting,value
COc1cc(O)c(O)c(C(C)(C)C)c1,growth inhibition,[1]; at 1.2 µM,-1%
same,growth inhibition,[1]; at 3.7 µM,3%
same,growth inhibition,[1]; at 11.0 µM,5%
same,growth inhibition,[1]; at 33.0 µM,10%
same,growth inhibition,[1]; at 100.0 µM,19%
same,growth inhibition,[2]; at 1.2 µM,-1%
same,growth inhibition,[2]; at 3.7 µM,-1%
same,growth inhibition,[2]; at 11.0 µM,4%
same,growth inhibition,[2]; at 33.0 µM,3%
same,growth inhibition,[2]; at 100.0 µM,4%
same,growth inhibition,[3]; at 1.2 µM,12%
same,growth inhibition,[3]; at 3.7 µM,16%
same,growth inhibition,[3]; at 11.0 µM,41%
same,growth inhibition,[3]; at 33.0 µM,53%
same,growth inhibition,[3]; at 100.0 µM,50%
same,growth inhibition,[4]; at 1.2 µM,-2%
same,growth inhibition,[4]; at 3.7 µM,-2%
same,growth inhibition,[4]; at 11.0 µM,4%
same,growth inhibition,[4]; at 33.0 µM,24%
same,growth inhibition,[4]; at 100.0 µM,12%
same,growth inhibition,[5]; at 1.2 µM,0%
same,growth inhibition,[5]; at 3.7 µM,-2%
same,growth inhibition,[5]; [17],10%
same,growth inhibition,[5]; at 11.0 µM,3%
same,growth inhibition,[5]; at 33.0 µM,6%
same,growth inhibition,[5]; [18],38%
same,growth inhibition,[5]; at 50.0 µM,63.7%
same,growth inhibition,[5]; at 100.0 µM,12%
same,growth inhibition,[6]; at 1.2 µM,-3%
same,growth inhibition,[6]; at 3.7 µM,-1%
same,growth inhibition,[6]; [17],4%
same,growth inhibition,[6]; at 11.0 µM,0%
same,growth inhibition,[6]; at 33.0 µM,5%
same,growth inhibition,[6]; [18],16%
same,growth inhibition,[6]; at 50.0 µM,59.5%
same,growth inhibition,[6]; at 100.0 µM,18%
same,growth inhibition,[7]; at 1.2 µM,-1%
same,growth inhibition,[7]; at 3.7 µM,-3%
same,growth inhibition,[7]; at 11.0 µM,5%
same,growth inhibition,[7]; at 33.0 µM,10%
same,growth inhibition,[7]; at 100.0 µM,19%
same,growth inhibition,[8]; [17],2%
same,growth inhibition,[8]; [18],50%
same,growth inhibition,[8]; at 50.0 µM,63.8%
same,growth inhibition,[9]; at 1.2 µM,-1%
same,growth inhibition,[9]; at 3.7 µM,-3%
same,growth inhibition,[9]; at 11.0 µM,3%
same,growth inhibition,[9]; at 33.0 µM,-3%
same,growth inhibition,[9]; at 100.0 µM,-6%
same,growth inhibition,[10]; [17],-14%
same,growth inhibition,[10]; [18],18%
same,growth inhibition,[10]; at 50.0 µM,4.65%
same,growth inhibition,[11]; at 1.2 µM,-6%
same,growth inhibition,[11]; at 3.7 µM,-5%
same,growth inhibition,[11]; [17],0%
same,growth inhibition,[11]; at 11.0 µM,2%
same,growth inhibition,[11]; at 33.0 µM,7%
same,growth inhibition,[11]; [18],82% (active)
same,growth inhibition,[11]; at 50.0 µM,61.1%
same,growth inhibition,[11]; at 100.0 µM,17%
same,growth inhibition,[12]; at 1.2 µM,-1%
same,growth inhibition,[12]; at 3.7 µM,0%
same,growth inhibition,[12]; at 11.0 µM,8%
same,growth inhibition,[12]; at 33.0 µM,12%
same,growth inhibition,[12]; at 100.0 µM,17%
same,growth inhibition,[13]; at 1.2 µM,3%
same,growth inhibition,[13]; at 3.7 µM,3%
same,growth inhibition,[13]; at 11.0 µM,9%
same,growth inhibition,[13]; at 33.0 µM,15%
same,growth inhibition,[13]; at 100.0 µM,26%
same,growth inhibition,[14]; [17],20%
same,growth inhibition,[14]; [18],82% (active)
same,growth inhibition,[14]; at 50.0 µM,22.9%
same,growth inhibition,[15]; at 1.2 µM,0%
same,growth inhibition,[15]; at 3.7 µM,1%
same,growth inhibition,[15]; at 11.0 µM,-17%
same,growth inhibition,[15]; at 33.0 µM,8%
same,growth inhibition,[15]; at 100.0 µM,16%
CCOc1ccc(NC(=O)C2=C(C)NC(C)=C(C(=O)Nc3ccc(OCC)cc3)C2c2cccc([N+](=O)[O-])c2)cc1,growth inhibition,[1]; at 1.2 µM,-2%
same,growth inhibition,[1]; at 3.7 µM,0%
same,growth inhibition,[1]; at 11.0 µM,5%
same,growth inhibition,[1]; at 33.0 µM,49%
same,growth inhibition,[1]; at 100.0 µM,82% (active)
same,growth inhibition,[2]; at 1.2 µM,1%
same,growth inhibition,[2]; at 3.7 µM,-3%
same,growth inhibition,[2]; at 11.0 µM,-5%
same,growth inhibition,[2]; at 33.0 µM,-28%
same,growth inhibition,[2]; at 100.0 µM,79% (active)
same,growth inhibition,[3]; at 1.2 µM,-1%
same,growth inhibition,[3]; at 3.7 µM,-1%
same,growth inhibition,[3]; at 11.0 µM,1%
same,growth inhibition,[3]; at 33.0 µM,3%
same,growth inhibition,[3]; at 100.0 µM,-4%
same,growth inhibition,[4]; at 1.2 µM,-1%
same,growth inhibition,[4]; at 3.7 µM,-2%
same,growth inhibition,[4]; at 11.0 µM,-3%
same,growth inhibition,[4]; at 33.0 µM,30%
same,growth inhibition,[4]; at 100.0 µM,92% (active)
same,growth inhibition,[5]; at 1.2 µM,-3%
same,growth inhibition,[5]; at 3.7 µM,-1%
same,growth inhibition,[5]; [17],-10%
same,growth inhibition,[5]; at 11.0 µM,-1%
same,growth inhibition,[5]; at 33.0 µM,39%
same,growth inhibition,[5]; [18],84% (active)
same,growth inhibition,[5]; at 50.0 µM,26.4%
same,growth inhibition,[5]; at 100.0 µM,79% (active)
same,growth inhibition,[6]; at 1.2 µM,-1%
same,growth inhibition,[6]; at 3.7 µM,-2%
same,growth inhibition,[6]; [17],0%
same,growth inhibition,[6]; at 11.0 µM,1%
same,growth inhibition,[6]; at 33.0 µM,36%
same,growth inhibition,[6]; [18],96% (active)
same,growth inhibition,[6]; at 50.0 µM,34.6%
same,growth inhibition,[6]; at 100.0 µM,90% (active)
same,growth inhibition,[7]; at 1.2 µM,-2%
same,growth inhibition,[7]; at 3.7 µM,-2%
same,growth inhibition,[7]; at 11.0 µM,-1%
same,growth inhibition,[7]; at 33.0 µM,9%
same,growth inhibition,[7]; at 100.0 µM,86% (active)
same,growth inhibition,[8]; [17],-12%
same,growth inhibition,[8]; [18],29%
same,growth inhibition,[8]; at 50.0 µM,27.1%
same,growth inhibition,[9]; at 1.2 µM,0%
same,growth inhibition,[9]; at 3.7 µM,-2%
same,growth inhibition,[9]; at 11.0 µM,-7%
same,growth inhibition,[9]; at 33.0 µM,4%
same,growth inhibition,[9]; at 100.0 µM,81% (active)
same,growth inhibition,[10]; [17],-4%
same,growth inhibition,[10]; [18],90% (active)
same,growth inhibition,[10]; at 50.0 µM,55.3%
same,growth inhibition,[11]; at 1.2 µM,-3%
same,growth inhibition,[11]; at 3.7 µM,-2%
same,growth inhibition,[11]; [17],-8%
same,growth inhibition,[11]; at 11.0 µM,1%
same,growth inhibition,[11]; at 33.0 µM,54%
same,growth inhibition,[11]; [18],97% (active)
same,growth inhibition,[11]; at 50.0 µM,41%
same,growth inhibition,[11]; at 100.0 µM,93% (active)
same,growth inhibition,[12]; at 1.2 µM,-3%
same,growth inhibition,[12]; at 3.7 µM,-2%
same,growth inhibition,[12]; at 11.0 µM,-2%
same,growth inhibition,[12]; at 33.0 µM,22%
same,growth inhibition,[12]; at 100.0 µM,87% (active)
same,growth inhibition,[16]; at 1.2 µM,-2%
same,growth inhibition,[16]; at 3.7 µM,0%
same,growth inhibition,[16]; at 11.0 µM,4%
same,growth inhibition,[16]; at 33.0 µM,44%
same,growth inhibition,[16]; at 100.0 µM,84% (active)
same,growth inhibition,[14]; [17],-7%
same,growth inhibition,[14]; [18],95% (active)
same,growth inhibition,[14]; at 50.0 µM,59.9%
same,growth inhibition,[15]; at 1.2 µM,-4%
same,growth inhibition,[15]; at 3.7 µM,-3%
same,growth inhibition,[15]; at 11.0 µM,3%
same,growth inhibition,[15]; at 33.0 µM,45%
same,growth inhibition,[15]; at 100.0 µM,83% (active)
